This is one part of a sample in which the strongest signals are shown more often than they occur.

PILRa (Mus musculus), Q2YSF3, sequence (Q2YSF3 entry or part of it): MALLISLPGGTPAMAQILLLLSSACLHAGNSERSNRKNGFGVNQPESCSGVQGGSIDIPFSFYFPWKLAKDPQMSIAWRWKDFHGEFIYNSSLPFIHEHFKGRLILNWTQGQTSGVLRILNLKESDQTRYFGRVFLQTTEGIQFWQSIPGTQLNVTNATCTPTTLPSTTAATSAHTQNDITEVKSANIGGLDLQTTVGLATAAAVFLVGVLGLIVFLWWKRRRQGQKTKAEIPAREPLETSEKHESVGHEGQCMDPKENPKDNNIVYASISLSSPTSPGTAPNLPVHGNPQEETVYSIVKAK
Regenerating Gene IV (Homo sapiens), Q9BYZ8, sequence (Q9BYZ8 whole entry, looked up): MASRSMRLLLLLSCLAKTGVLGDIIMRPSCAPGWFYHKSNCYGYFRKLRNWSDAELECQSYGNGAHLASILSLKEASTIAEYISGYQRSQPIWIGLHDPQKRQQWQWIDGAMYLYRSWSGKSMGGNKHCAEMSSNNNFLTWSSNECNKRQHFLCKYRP

For this assay, the system named is Neu5Ac(a2-6)Gal. Description: glycan array binding signal (z-score within array); higher = stronger binding. The settings on record: glycan notation: IUPAC condensed, linker removed. Summed up:
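The binding signal is a Z-score computed within each array and averaged over linkers. Arrays of the same protein sequence at different concentrations or buffers were also averaged together. Data originate from 3228 arrays in the Consortium for Functional Glycomics database, kept only where the protein sequence was available.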
With “Regenerating Gene IV (Homo sapiens), Q9BYZ8”, the “glycan array binding signal (z-score)” value is 0.693.

Take HARE (Homo sapiens), Q8WWQ8: the “glycan array binding signal (z-score)” value was -0.26.

PILRa (Mus musculus), Q2YSF3: the “glycan array binding signal (z-score)” value is 2.04.

These data come from the supplement of paper PMC8728848.
